High-throughput results (PubChem)
BAZ2B block: qHTS Assay for Inhibitors of BAZ2B; Bromodomain adjacent to zinc finger domain protein 2B (Homo sapiens), Q9UIF8; AlphaScreen BAZ2B-H3K14Ac peptide displacement; Potency, µM (doses to about 114 µM), for inactives: at the top dose activity change, negative = inhibition, most hits filed as inhibitors; actives 4.4% (n = 360,000); further: potency means the concentration at half of the fitted maximal effect; on the % scale 0 is the no-effect control and ±100 the full control effect; nearly all actives have a fitted effect of over 60% in size
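Multi-concentration screen (max 110 uM) measuring displacement of acetylated histone H3 peptide from BAZ2B by AlphaScreen, using 50 nM protein, 50 nM peptide and 10 ug/mL streptavidin donor plus Ni-chelate acceptor beads.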
PLK1 PBD block: qHTS for Inhibitors of PLK1-PDB (polo-like kinase 1 - polo-box domain): Primary Screen; Serine/threonine-protein kinase PLK1 (Homo sapiens), P53350; Plk1 PBD binding of FITC phosphopeptide, fluorescence polarization; Potency, µM, for the others: max response, negative = inhibition, usual class: inhibitors; actives 2.8% (n = 360,000); AID 720504, 2013; further: potency means the concentration at half of the fitted maximal effect; series mostly up to about 57 µM; on the % scale 0 is the no-effect control and ±100 the full control effect; nearly all actives have a fitted effect of over 65% in size
HP1b binding inh: HTS for Inhibitors of HP1-beta Chromodomain Interactions with Methylated Histone Tails; actives 0.56% (n = 390,000); Potency, µM (titrated, usually from 114 µM), without a hit: at the highest dose activity change, negative = inhibition, most hits filed as inhibitors; Chromobox protein homolog 1 (Homo sapiens), P83916; AlphaScreen HP1-beta / biotin-H3K9me3 peptide binding; further: potency means the concentration at half of the fitted maximal effect; nearly all actives have a fitted effect of over 70% in size
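Compound inhibition of the preformed complex between 50 nM HP1-beta and 50 nM biotinylated H3K9me3 peptide was read by AlphaScreen. Buffer was PBS pH 7.4 with 0.01% Tween-20. Incubations ran 30 min at room temperature, with 10 ug/mL donor/acceptor beads.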
JMJD2A Tudor inh: qHTS Assay for Inhibitors of JMJD2A-Tudor Domain | Lysine-specific demethylase 4A (Homo sapiens), O75164 | AlphaScreen JMJD2A-Tudor / H3K4me3 peptide binding | Potency, µM (series often up to 114 µM), without a hit: top-dose activity change, negative = inhibition, usual class: inhibitors | actives 4.4% (n = 390,000); further: potency means the concentration at half of the fitted maximal effect; on the % scale 0 is the no-effect control and ±100 the full control effect; nearly all actives have a fitted effect of over 50% in size
PI5P4K alpha inh: qHTS for Inhibitors of phosphatidylinositol 5-phosphate 4-kinase (PI5P4K) | Phosphatidylinositol 5-phosphate 4-kinase type-2 alpha (Homo sapiens), P48426 | PI5P4Kalpha enzyme, ADP-Glo luminescence, 60 min; hits give low values | max response, % | actives 1.2% (n = 330,000) | AID 652105, 2013; active means max response of -50% or lower; inconclusive means between -30% and -50%; inactive means -30% or higher; further: value at the top dose of about 77 µM; on the % scale 0 is the no-effect control and ±100 the full control effect
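ADP-Glo luminescence end-point after a 60 min room-temperature kinase reaction. PI5P4Kalpha and substrate in HEPES pH 7.4 buffer with EGTA, 0.1% CHAPS and 5% DMSO; ATP at 5 microM final.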
G9a block: qHTS Assay for Inhibitors of Histone Lysine Methyltransferase G9a; Histone-lysine N-methyltransferase EHMT2 (Homo sapiens), Q96KQ7; actives 8.8% (n = 350,000); Potency, µM (highest dose often 102 µM), for the others: at the highest dose activity, negative = inhibition, actives largely listed as inhibitors; G9a H3K9 monomethylation, AlphaScreen, 2 h; further: potency means the concentration at half of the fitted maximal effect; on the % scale 0 is the no-effect control and ±100 the full control effect; nearly all actives have a fitted effect of over 75% in size
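AlphaScreen read-out: biotin-H3K9 peptide (500 nM) methylation by 20 nM enzyme with 20 uM SAM, 2 h at room temperature after 15 min compound preincubation; anti-monomethyl H3K9 antibody plus donor/acceptor beads, 10 min dark.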
Active calls of the source: *; ? = inconclusive; / = no result given; ! = not active in a repeat; [ ] = another dose, or the depositor's remark. In the library only some 12% were active in any assay of this set; here they are far more common. Unless noted, the call rests on the fitted dose curve; in most records, active means well fitted curve in the direction sought with a large enough effect; inconclusive means small, poorly fitted or top-dose-only effect, or another doubt; inactive means no such curve, though single readings can be large; an effect the other way counts as inactive or inconclusive.

SMILES | BAZ2B block | PLK1 PBD block | HP1b binding inh | JMJD2A Tudor inh | PI5P4K alpha inh | G9a block
CCc1nnc(NC(=O)c2ccc(S(=O)(=O)N(C)c3ccccc3)cc2)o1 | / | 30µM* | 6% | 25µM* | -15 | -19%
Cn1cccc1C(=O)NCc1ccc(Cl)cc1 | ? | -4% | -26% | -35% | 2 | 45µM*
CCCSC1=N/C(=C\c2ccc3c(c2)OCO3)C(=O)S1 | 81% | -9% | 143% | 84% | 8 | 123%[59 µM]
Cn1nc(SCC(=O)O)sc1=S | 1% | 2% | 40% | -5% | 6 | -26%[59 µM]
CCOc1cc2c(cc1OCC)C(CC(=O)O)N(C(=O)Nc1ccc(Br)c(C)c1)CC2 (stereo not drawn) | -30% | / | -15% | -29% | / | ?
O=C(c1ccccc1)N1CCN(Cc2ccccc2Br)CC1 | 50µM* | -3% | ? | 5µM* | -1 | ?
CSc1nsc(SCC(=O)Nc2ccccc2C(=O)O)n1 | ? | ? | 36% | ? | ? | 7.9µM*
O=C(CCn1c(=S)[nH]c2cc3c(cc2c1=O)OCO3)NCCc1ccccc1Cl | / | -11% | / | / | 6 | /
CCOC(=O)C(=CN=C(N)Nc1nc2ccccc2o1)C(=O)OCC | 3% | -13% | 37% | -9% | 3 | 1%
Cc1ccc(N2C(=O)[C@@H]3[C@H](C2=O)C2c4ccccc4C=CN2[C@@H]3C(=O)c2ccco2)cc1 (stereo partly drawn) | ? | ? | ? | ? | -13 | 3.2µM*
COc1ccc2c(C)cc(N3CCN(c4ccc(F)cc4)CC3)nc2c1 | -34% | -7% | 10% | -24% | / | -7%[59 µM]
C(=N\N(c1ccccc1)c1ccccc1)/c1ccccn1 | 1% | -5% | 38% | 8% | 15 | -3%
O=Cc1c(Sc2ccccn2)nc2ccccn2c1=O | -4% | -11% | 54% | 6% | 5 | 2%[59 µM]
CN(Cc1ccco1)c1ncnc2ccc(-c3cccc(NS(C)(=O)=O)c3)cc12 | / | / | / | / | / | 5%[0.501 µM]
Nc1nc(CN2CCCCCC2)nc(Nc2ccccc2)n1 | 10µM* | -24% | 13% | 20µM* | 0 | ?
Cc1ccc(C(=O)/C=C/c2cc(Br)cc(Br)c2O)o1 | ? | 27µM* | -19% | ? | -28 | 35µM*
COc1ccc(C(=O)N2CCCC(CO)(Cc3ccccc3C)C2)o1 (stereo not drawn) | -34% | -15% | -17% | -17% | -6 | 79µM*
O=c1[nH]cnc2c1ncn2[C@H]1C[C@H](O)[C@@H](CO)O1 | / | / | 18%[57 µM] | -2%[57.1 µM] | / | /
CCOc1cccc(C(=O)NC(=S)Nc2cccc(NC(=O)c3ccccc3Cl)c2)c1 | 79µM* | 1% | 6% | -8% | -7 | -47%[59 µM]
O=C(C1=C(O)C(=O)N(CCc2ccccc2)C1c1cccs1)c1ccco1 (stereo not drawn) | ? | -12% | 6% | -19% | -3 | 50µM*
CN1/C(=C\C(=O)COC(=O)CNC(=O)c2ccc3ccccc3c2)C(C)(C)c2ccccc21 | -10% | 19µM* | -4% | -32% | -14 | ?
C=C1CCC2[C@](C)(CO)[C@H](O)CC[C@@]2(C)[C@@H]1C/C=C1\C(=O)OC[C@H]1O (stereo partly drawn) | 11% | 3% | 60% | -10% | -1 | 0%[12.7 µM]
Cc1cc(C)c(NC(=O)CN(C)CC(=O)Nc2cccc(S(=O)(=O)N(C)c3ccccc3)c2)c(C)c1 | / | -13% | ? | 7.1µM* | -6 | /
COc1cccc(CN2CCC(C(=O)N3CCN(Cc4ccc5c(c4)OCO5)CC3)CC2)c1 | -10% | -6% | ? | 0.89µM* | 2 | 42%
COc1ccc(OCC(=O)NNC(=S)NC(=O)C2CCCCC2)cc1 | -7% | / | / | / | / | 13µM*
SMILES | BAZ2B block | PLK1 PBD block | HP1b binding inh | JMJD2A Tudor inh | PI5P4K alpha inh | G9a block
COc1ccc2c(CNCc3ccco3)c(C(=O)O)n(Cc3cccc(F)c3)c2c1 | ? | / | -11% | -29% | / | -34%[59 µM]
CC(C)(C)c1ccc(C(=O)Nc2nnc(C3=COCCO3)o2)cc1 | ? | -8% | 17% | -12% | 1 | -1%
COc1ccc(C[C@H](N)C(=O)N[C@H]2[C@@H](O)[C@H](n3cnc4c(N(C)C)ncnc43)O[C@@H]2CO)cc1 | -6% | -8% | -3% | 79µM* | 1 | ?
CC(C)Cn1nc(NC(=O)C2CCCO2)c2cc3ccccc3nc21 (stereo not drawn) | 81% | 30µM* | 61% | -16%[11.4 µM] | 4 | 72%
Cc1ccc(O)c(C(=O)c2cnn(-c3ccccc3)c2)c1 | -6% | 3.4µM* | -6% | 16µM* | ? | -3%[2.33 µM]
CCON1C(=O)C2(CCCCC2)C(=O)C12C=CCCC2 (stereo not drawn) | / | -3% | 47% | -3% | 15 | /
C#CCOCCOCCOCCNc1nc(N2CCN(C(=O)C([C@@H](C)CC)n3cc(C(N)COC(=O)C(F)(F)F)nn3)CC2)nc(N2CCN(C(=O)C([C@@H](C)CC)n3cc(C(N)CC(C)C)nn3)CC2)n1 (stereo partly drawn) | / | 4% | 29% | 79µM* | 15 | /
O=C(Nc1ccc(N2CCCCC2)cc1)c1cncc(Br)c1 | ? | 0% | 5% | -23% | -1 | 79µM*
CSc1nsc(SC)c1-c1ccc(Cl)cc1 | / | -3% | / | / | 25 | /
COc1ccccc1C(=O)NC(=S)Nc1ccc(Cc2ccncc2)cc1 | ? | -16% | 14% | -27% | 0 | 32µM*
CCOc1ccc(S(=O)(=O)Nc2cccc(C(=O)N3CCN(c4ccc(OC)cc4)CC3)c2)cc1 | ? | -12% | -12% | ? | 5 | 11µM*
O=C(NC1CCN(C(=O)c2ccccc2Br)CC1)c1ccccc1 | 0% | -1% | 20% | 2% | 3 | -1%[12.7 µM]
O=C(Nc1ccc(S(=O)(=O)Nc2nccs2)cc1)c1cc(-c2ccccc2Cl)nc2ccccc12 | ? | 30µM* | ? | ? | ? | /
Cc1nc(SC2C=CS(=O)(=O)C2)n[nH]1 (stereo not drawn) | ? | -5% | 8% | 56µM* | / | 50µM*
COc1ccc(-n2c(Cc3cccn3C)nnc2SCC(=O)Nc2cccc(F)c2)cc1 | ? | -6% | 8% | ? | 0 | ?
CCCOC(=S)N/C(=N\S(=O)(=O)c1ccccc1)c1ccccc1 | 7% | 28µM* | -26% | -18% | / | 10µM*
